Source: ChEMBL document CHEMBL4513216, “Probing the Open Global Health Chemical Diversity Library for Multistage-Active Starting Points for Next-Generation Antimalarials” (ACS Infect Dis, 2020)
In all, about 69,000 compounds went through this assay and about 8,600 (12%) showed an effect of 50% or more. For the sample, strong results were picked, then their nearest neighbours and some compounds at random.

Each compound was assayed on Plasmodium berghei (assay: Screen against P. berghei liver stage (PbLuc), transformed with Luciferase, at 10uM). Settings: tested at 10 uM.
Format: functional, HepG2
`COCCN(Cc1ccoc1)C(=O)c1ccccc1OC` gave an INHIBITION of 28.4%. `Cc1ccc(CN2CCC3(CCCN(S(C)(=O)=O)C3)C2)o1` (stereo not drawn) showed an INHIBITION of 24.9%. Work on `O=c1[nH][nH]cc1-c1ccnc(NCCc2cccnc2)n1` yielded an INHIBITION of 59%. With `Cc1cc(-c2ccccc2C(=O)O)nc(C2CCCCN2C)n1` (stereo not drawn) the INHIBITION was 59%. For `CC(C)C(C)(C#N)NC(=O)CN1CCC(c2ccnn2CCO)CC1` (stereo not drawn), the INHIBITION was -1.14%. `CN1CC(=O)N(c2ccccc2)CC12CCN(CCO)C2` (stereo not drawn) was tested, and the INHIBITION was 41.3%. Work on `Cc1ccc(CC2COCCN(S(=O)(=O)c3ccccc3)C2)nc1` (stereo not drawn) yielded an INHIBITION of 1.62%. `CC(C)C(NCc1ccc(Cn2cncn2)cc1)c1ccc(F)cn1` (stereo not drawn) gave an INHIBITION of 71.2%. Work on `CCc1nc(CN(C)C2CCN(Cc3nc(C4CC4)no3)C2)no1` (stereo not drawn) yielded an INHIBITION of -31.6%. `Cc1cccc(OCCC(=O)NCC2CN(C)CCO2)c1C` (stereo not drawn) was tested, and the INHIBITION was -36.85%. For `CCN1CC2(CCOCC2)c2cc(NS(=O)(=O)CC)ccc21`, the INHIBITION was 38.5%. Compound `COc1ccccc1C1(CNc2nnc(C)c(C)c2C#N)CCOCC1` has an INHIBITION of -10.2%. `CC(C)NC(=O)c1cnc(Sc2nccn2C)c(Cl)c1` gave an INHIBITION of 62.8%. `Cc1cc2ccccc2n1CC(=O)N[C@@H](C)C(=O)O` showed an INHIBITION of 4.93%. `Cc1nc(N)ncc1C(=O)N1CCCC(CCc2ccc(F)cc2)C1` (stereo not drawn) was tested, and the INHIBITION was 90.3%. `Cn1ccnc1CN1CCCC1c1noc(C2CC2)n1` (stereo not drawn) was tested, and the INHIBITION was 7.64%. Work on `CSc1ccc(CNC2(c3ccc(F)cc3)CCOCC2)cc1` yielded an INHIBITION of 13.5%. For `COc1ccccc1C1(CNc2nnc(C)c(C)c2C#N)CCCC1`, the INHIBITION was 97.1%. `O=c1c2cccnc2ccn1Cc1nccn1C1CC1` gave an INHIBITION of 14.9%. With `Cc1cc(F)cc(CN2CCCn3nc(CNS(C)(=O)=O)cc3C2)c1` the INHIBITION was 24.9%. `CN(C)CCN1C(=O)CCCC12CCCN(C(=O)c1ccncc1)C2` (stereo not drawn) showed an INHIBITION of 5.68%. Compound `CN(c1ccc(CNc2c(Cl)cccc2C#N)cc1)S(C)(=O)=O` has an INHIBITION of 36.9%. Work on `O=C(CCCn1cncn1)NC1(c2ccc(Cl)cc2)CCC1` yielded an INHIBITION of 61.3%. Compound `CO[C@H]1CC[C@H]2[C@H]1OCCN2Cc1ccc(F)c(F)c1` has an INHIBITION of 22.4%. In the case of `Cc1ccc2nc(C(=O)N3CCC(CCn4cccn4)CC3)cn2c1`, the INHIBITION was -14.1%. For `NC(=O)CCSCc1cc(Br)cc2cccnc12`, the INHIBITION was -57.1%. Compound `O=C(O)C1(n2ccc(-c3ccco3)n2)CCN(Cc2ccsc2)CC1` has an INHIBITION of -14.3%. `CCc1c(C)n(CC(C)=O)c2nc3ccccc3n2c1=O` showed an INHIBITION of 4.66%. Work on `CSC(C)C(=O)NCc1ccnc(N2CCN(C)CC2)c1` (stereo not drawn) yielded an INHIBITION of -11.98%. Compound `Cc1cc(S(=O)(=O)N2CC[C@@H](O)C2)c(Cl)cc1F` has an INHIBITION of -46.4%. In the case of `CC(=O)N(Cc1ncc(C(C)C)o1)C1CCN(CCn2cncn2)C1` (stereo not drawn), the INHIBITION was -13.2335%. In the case of `N#Cc1nccnc1N1CCC(C(O)c2cccs2)CC1` (stereo not drawn), the INHIBITION was 42.4%. Work on `COc1ccc(C(=O)N2CCCC(n3cncn3)C2)nn1` (stereo not drawn) yielded an INHIBITION of 8.64%. `CC(NCc1cccnc1)c1cc2c(cc1Br)OCCO2` (stereo not drawn) was tested, and the INHIBITION was 15%. `O=c1c(Cc2ccc(Cl)cc2Cl)c(O)ccn1CC1CC1` was tested, and the INHIBITION was 86.6%. `CCCn1ccnc1CN1CCCC1c1ccccn1` (stereo not drawn) gave an INHIBITION of 56.7%. Compound `COc1ccccc1CNCCc1cccc(C(N)=O)c1` has an INHIBITION of 2.22%. Compound `CCOC(=O)N1CCN(c2nc(N3CCCC3)c3ccccc3n2)CC1` has an INHIBITION of 3.68%. With `CN(C)C(=O)[C@H]1C[C@H]2CN(S(=O)(=O)Cc3ccccc3)C[C@@H]1O2` the INHIBITION was 19.9%. `Cc1noc(C)c1CN(C)C(=O)NC1CCOCC1` gave an INHIBITION of 22.95%. Compound `Cc1c(C)n(-c2ccccn2)c2nc3c(c(N)c12)CCCC3` has an INHIBITION of 67.1%. With `CC(C)c1ocnc1C(=O)Nc1cccc(Cn2ccccc2=O)c1` the INHIBITION was 26.5%. `CN(C1CCCC1)C(C)(C)C(=O)NCCNC(N)=O` gave an INHIBITION of 32.2%. Work on `CC1CCN(c2nccn3c(=O)[nH]nc23)CC1` yielded an INHIBITION of 16.8%. `O=C([C@H]1COC[C@H]2CN(C3CCCC3)C[C@H]21)N1CCCCO1` gave an INHIBITION of 5.65%. For `c1ccc(-c2cc(CNCCCC3CCOC3)c3nnnn3c2)cc1` (stereo not drawn), the INHIBITION was 74.9%. Compound `Cc1cccc(CN2CCCC3(CCN(c4cccnc4)C3=O)C2)n1` (stereo not drawn) has an INHIBITION of 29%. `COc1ccc(C(=O)NC2CC2)c(OC2CCN(C3CCC3)CC2)c1` gave an INHIBITION of 29.4%. `CN1CCc2nc(C3CCCN(C(=O)CC4CCCCC4)C3)ncc2C1` (stereo not drawn) was tested, and the INHIBITION was 27.8%. `Cc1ccc2c(c1)C(=O)NCC1(CCN(C(=O)c3csc(C)c3)CC1)O2` gave an INHIBITION of -28.6%. `CCc1nnsc1-c1nc(C(C)C)nn1-c1ccc2c(c1)OCO2` was tested, and the INHIBITION was 12.4%. `CCN1CCC2(CC1)CC(NC(=O)NC)c1cc(C)ccc12` (stereo not drawn) showed an INHIBITION of -25%. Compound `O[C@@]1(CNCC2(Cn3ccnc3)CC2)CCCN2CCCC[C@@H]21` has an INHIBITION of -6.39%. `COCCOCC(=O)NC1CCN(c2ccccn2)CC1` was tested, and the INHIBITION was 51.3%. `CCN1CCC(CNS(=O)(=O)N2CCc3ccccc3C2)C1` (stereo not drawn) showed an INHIBITION of 45.4%. Compound `O=C(C1CCCCC1)N1CCC2(COc3ncccc3S(=O)(=O)N2)C1` (stereo not drawn) has an INHIBITION of 50.7%. `Cc1c(NCc2ccccc2C#N)cccc1S(=O)(=O)NC1CC1` gave an INHIBITION of 64.9%. `COCC1CC2(CCN(CC3CC3)CC2)CN1Cc1ccccn1` (stereo not drawn) gave an INHIBITION of 13.1%. `CN1C[C@H](NC(=O)c2cscn2)[C@@H]2OCCC[C@@H]21` showed an INHIBITION of 35.8%. In the case of `Fc1cccc(N2CCCC3(C2)CN(c2cnccn2)CCO3)c1` (stereo not drawn), the INHIBITION was 23.3%. `CN(C)c1cc(C2CCCN2C(=O)c2ccc(=O)n(C)c2)ccn1` (stereo not drawn) gave an INHIBITION of -76.7%. `COC(=O)CCC(=O)N1CCCC2(CCCN2Cc2cccc(F)c2)C1` (stereo not drawn) showed an INHIBITION of 37.6%. With `CCc1[nH]c2c(CNC(=O)C3CCC(=O)NC3)cc(C)cc2c1C` (stereo not drawn) the INHIBITION was -8.75%. `Cc1ccc(NS(=O)(=O)C=c2[nH]c(=O)n3cccc3c2=O)cc1` was tested, and the INHIBITION was -53.7%. Compound `COc1c(C2CCCN2C(=O)c2sc(C)nc2C)c(C)nn1C` (stereo not drawn) has an INHIBITION of 8.64%. Compound `CN(C)CCOCc1cncc2c1CCN(C1CCOC1)C2` (stereo not drawn) has an INHIBITION of -2.27%. Compound `COCc1noc(C2(c3ccc(F)cc3)CCOCC2)n1` has an INHIBITION of 15.1%. In the case of `Cc1cccc(N2CCC(N3CCCC4(CN(C)C(=O)O4)C3)CC2)c1C` (stereo not drawn), the INHIBITION was 36.7%. `CS(=O)(=O)N1C[C@@H]2CCN(C(=O)c3cscn3)[C@@H]2C1` showed an INHIBITION of 31.5%. With `Cc1sc(CN)nc1-c1ccc(Cl)cc1` the INHIBITION was 5.11%. Compound `Cc1nccn1-c1cc(CNC(=O)CCS(=O)(=O)C2CCCC2)ccn1` has an INHIBITION of 5.9%. `COC(=O)[C@H]1C[C@@H](O)CCN1S(=O)(=O)c1cc(Cl)ccc1OC` showed an INHIBITION of -16.9%. `Cc1ccc(OCC(O)CN(C)CC(=O)NC(C)C)c(C)c1` (stereo not drawn) gave an INHIBITION of 33%. In the case of `Cc1nc(-c2cnn(C)c2)nc2c1CN(C(=O)c1cccn1C)CC2`, the INHIBITION was -6.46%. `COc1ncc(C(=O)N(Cc2cnn(C)c2)C(C)C)cn1` was tested, and the INHIBITION was 22%. `Cc1cccc(CN2CCc3[nH]nc(C(=O)N4CCOCC4)c3C2)n1` showed an INHIBITION of 65.9%. Compound `COC[C@]1(O)CCN(c2cc(N3CCOCC3)ncn2)CC1(C)C` has an INHIBITION of 32.3%. `CN(C)CCCNC(=O)c1cc(-c2ccc3c(c2)CCO3)n[nH]1` showed an INHIBITION of 54.5%. In the case of `COCCCN1CC2(CCN(C(=O)c3ncc(F)cc3F)CC2)CC1=O`, the INHIBITION was 58.1%. `COc1c(C)cnc(CN2CCOC(CNc3cccnn3)C2)c1C` (stereo not drawn) gave an INHIBITION of 9.54%. `COCC(c1cccc(C(F)(F)F)c1)N(C)C(=O)c1ccccn1` (stereo not drawn) was tested, and the INHIBITION was -5.285%. With `COc1ccc(OC)c(C2SCC(=O)Nc3n[nH]cc32)c1` (stereo not drawn) the INHIBITION was 70.6%. Work on `CCCC(=O)NC1CCc2c(ccc(=O)n2Cc2csc(C)n2)C1` (stereo not drawn) yielded an INHIBITION of 17.6%. Compound `Cc1nc(CN2CC[C@H]3[C@H]2CCN3c2nncs2)cs1` has an INHIBITION of 40.8%. In the case of `CCc1nc(N)nc(NCCC(=O)NC2CCCCC2)c1C`, the INHIBITION was 41.5%. For `Cc1ncc(CC(=O)N2CCC3(CCC(=O)N(C4CC4)C3)CC2)c(=O)[nH]1`, the INHIBITION was 50.8%. `COCC(=O)N[C@@H]1CN(Cc2c[nH]nc2-c2cccs2)C[C@H]1O` showed an INHIBITION of 6.54%. `CC(C)Nc1ccc2c(c1)C1(CCOCC1)C(=O)N2c1ccsc1` showed an INHIBITION of 52.3%. In the case of `CN(c1ccc(C(=O)NCCCN2CCCC2)c(Cl)c1)S(C)(=O)=O`, the INHIBITION was 40.9%. Work on `NC(=O)C1CCN(C(=O)c2cc(-n3cnnn3)ccc2Cl)CC1` yielded an INHIBITION of 28.4%. Compound `CC1(C)CNC(=O)c2nc(CCCN3CCCC3)[nH]c2C1` has an INHIBITION of 83.2%. In the case of `CC(C)(C)C(=O)c1ccsc1NC(=O)CCNC(=O)c1ccco1`, the INHIBITION was 75.8%. `CNS(=O)(=O)CCCn1nnc(-c2ccc(F)c(C)c2)n1` showed an INHIBITION of -6.51%. `c1ccc(Cc2nnc(CN3CCn4c(nnc4C4CC4)C3)o2)cc1` showed an INHIBITION of 21.5%. With `Cc1ccccc1CCCN(C)S(C)(=O)=O` the INHIBITION was 24.2%. With `CNc1ccnc(NCCC(=O)Nc2ccccc2OC)n1` the INHIBITION was 49.7%. In the case of `Cn1nccc1NC(=O)Cn1ccc(-c2ccc3c(c2)OCO3)n1`, the INHIBITION was 43.4%. For `CCC(O)CN1CCN(C(=O)c2sccc2C2CC2)CC1` (stereo not drawn), the INHIBITION was 19.5%. `CCOC(=O)N1CCN(C(=O)c2ccc3ccn(C)c3c2)CC1` was tested, and the INHIBITION was 38.5%. `CN(C)Cc1nn(C)c2c1CN(C(=O)c1ccc[nH]1)C2` showed an INHIBITION of -4.02%. For `CCc1ccc(C(=O)NC2CCCN(c3ccn(C)n3)C2=O)o1` (stereo not drawn), the INHIBITION was 20.3%. Compound `O=C1NCC(C(=O)Nc2ccc(=O)n(Cc3ccccc3Cl)c2)N1` (stereo not drawn) has an INHIBITION of 26.8%. `O=C(CCCOc1ccc(F)cc1F)N1CCCC(n2cccn2)C1` (stereo not drawn) was tested, and the INHIBITION was 11.4%.
